ROC1-CUL1 inh: inhibitors of human ROC1-CUL1 ubiquitin ligase activity | E3 ubiquitin-protein ligase RBX1 (Homo sapiens) + Cullin-1 (Homo sapiens), P62877+Q13616 | in vitro K48 di-Ub FRET, acceptor:donor ratio, 45 min | inhibition, % at 10 µM | 140,000 tested, 0.6% active | AID 1347404, 2020; in the data active = inhibition above about 25%
Target sequence (P62877 whole entry, looked up): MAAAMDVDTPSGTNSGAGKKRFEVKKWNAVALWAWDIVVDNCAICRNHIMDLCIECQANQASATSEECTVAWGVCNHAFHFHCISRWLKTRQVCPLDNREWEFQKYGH
Target sequence (Q13616 whole entry, looked up): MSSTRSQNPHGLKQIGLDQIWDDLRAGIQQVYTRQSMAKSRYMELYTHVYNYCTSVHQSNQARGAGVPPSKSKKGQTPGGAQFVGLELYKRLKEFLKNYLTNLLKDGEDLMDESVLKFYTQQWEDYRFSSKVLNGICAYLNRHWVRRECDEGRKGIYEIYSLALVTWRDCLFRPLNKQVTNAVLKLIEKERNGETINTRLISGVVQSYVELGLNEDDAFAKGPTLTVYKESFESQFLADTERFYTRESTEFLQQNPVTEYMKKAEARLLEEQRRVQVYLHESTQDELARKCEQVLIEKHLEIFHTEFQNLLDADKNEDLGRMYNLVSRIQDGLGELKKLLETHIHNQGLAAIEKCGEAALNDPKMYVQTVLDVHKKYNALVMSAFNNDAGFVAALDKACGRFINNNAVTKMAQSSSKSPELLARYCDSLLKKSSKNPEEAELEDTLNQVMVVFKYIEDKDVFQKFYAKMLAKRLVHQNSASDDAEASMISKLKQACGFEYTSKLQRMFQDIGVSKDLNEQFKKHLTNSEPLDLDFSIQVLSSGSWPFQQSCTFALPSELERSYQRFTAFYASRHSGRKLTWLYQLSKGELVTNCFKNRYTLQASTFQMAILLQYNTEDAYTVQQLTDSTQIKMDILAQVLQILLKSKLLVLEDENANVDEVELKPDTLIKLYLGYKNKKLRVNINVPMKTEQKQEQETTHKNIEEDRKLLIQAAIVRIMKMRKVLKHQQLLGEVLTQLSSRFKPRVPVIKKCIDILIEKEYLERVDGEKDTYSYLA
An asterisk follows results filed as active. Many of the other results were omitted from the sample, so hits are more common in it than they were.

SMILES	ROC1-CUL1 inh
COc1cc(/C=N/NC(=O)CSc2nnc(-c3ccc(C)cc3)n2C)ccc1O	27*
CC1(C)NC(=O)c2ccccc2O1	-2
Cc1ccc(NC(=O)CN2C(=O)c3ccc4c5c(ccc(c35)C2=O)CC4)cc1	38*
Cc1cc(C)cc(NC(=O)c2sc3nc(-c4cc5ccccc5oc4=O)[nH]c(=O)c3c2C)c1	5
COc1ccc(CCn2c(O)cc3nn(-c4nc5ccccc5s4)c(=O)c-3c2C)cc1	80*
CCC(C)NC(=O)C1CC(=O)N(c2ccc(C)cc2C)C1 (configuration not stated)	1
O=C1C=C(N2CCc3ccccc32)c2ccccc2C1=O	77*
Cc1ccc([N+](=O)[O-])c(Cc2cc(C)ccc2[N+](=O)[O-])c1	6
COc1ccc(-c2csc(NC(=O)COc3ccc(Br)cc3)n2)cc1Br	2
CCOC(=O)c1sc(C)c2c(=O)n(CC(=O)Nc3ccc(C)cc3)c(C)nc12	-3
Cc1nnc(SCC(=O)N/N=C/c2ccc3c(c2)OCO3)n1-c1ccccc1	-2
CCOC(=O)[C@@H]1Nc2ccc(Br)cc2[C@@H]2C=CC[C@H]12	2
CCOC(=O)c1ccc(-n2c(C)cc(/C=C3\SC(=Nc4ccc(Cl)cc4)NC3=O)c2C)cc1	1
Cc1ccc(Nc2nc(Cl)nc(N3CCOCC3)n2)cc1Cl	-6
COc1cc(/C=C2\C(=O)NN(c3ccccc3)C2=O)cc(Br)c1OCCCOc1cccc(C)c1	45*
CCOC(=O)C1=C(C)N=c2s/c(=C/c3ccoc3)c(=O)n2C1c1ccc(OC)cc1 (configuration not stated)	9
Nc1cnc(Br)cc1Br	9
CCCCOc1ccc(C2C3CN(C(=O)OCC)CC=C3C(C#N)C(=N)C2(C#N)C#N)cc1OC (configuration not stated)	6
CCOc1cc(/C=C2/C(=O)NN(c3ccc(I)cc3)C2=O)cc(Br)c1OC(C)=O	66*
CCC(NC(=O)NCc1ccc(Cl)cc1)(C(F)(F)F)C(F)(F)F	-2
O=c1oc2c(cc(NS(=O)(=O)c3ccc(Br)cc3)c3ccccc32)s1	2
O=C(CSc1nc2scc(-c3ccco3)c2c(=O)n1-c1ccccc1)Nc1ccc2c(c1)OCCO2	3
COc1ccc(-c2c3c(nc4sc5c(ncn6c(C)nnc56)c24)CCCC3)cc1	3
Cc1ccc(CSc2nnc(N3C(=O)C(=O)C(C(=O)c4cc5ccccc5o4)C3c3ccc(OCc4ccccc4)cc3)s2)cc1 (configuration not stated)	47*
COc1ccc(-c2[nH]nc3c2C(c2ccc(Br)cc2)C(C#N)C(=N)O3)cc1 (configuration not stated)	14
SMILES	ROC1-CUL1 inh
O=[N+]([O-])c1ccsc1C1OCCO1	-8
Cc1ccc(N=C2S/C(=C\c3c(C)n(C)n(-c4ccccc4)c3=O)C(=O)N2c2ccc(C)cc2)cc1	8
Cc1ccc2c(c1)c1cccc3c1n2CCN3N=O	9
CCc1ccc(N=C2NC(=O)/C(=C\c3cc(Cl)c(OCC#N)c(OC)c3)S2)cc1	8
COc1cccc(-c2[nH]c3c(c2-c2c(-n4cccc4)n(C)c(=O)[nH]c2=O)c(=O)[nH]c(=O)n3C)c1	3
O[C@H]1CN(Cc2cccn2-c2ccc(Cl)cn2)C[C@@H]1N1CCOCC1	0
CN=C1CC=CC=C(C(=O)/C=C/c2cccc(Oc3ccccc3)c2)C1=O	104*
S=C(NCc1ccccn1)NC1CCCCC1	3
O=C(C(C(F)(F)F)C(F)(F)F)N1CCN(Cc2ccccc2)CC1	53*
Cc1ccc(C)c(NC(=O)CSc2ncnc3scc(-c4ccccc4)c23)c1	-9
O=C(O)c1cccc(-c2ccc(CNC3CCCC3)o2)c1	-6
O=C1NC(=S)N(c2ccc(Br)cc2)C(=O)/C1=C/c1cn(CC(=O)N2CCCc3ccccc32)c2ccccc12	-10
O=C1OC(Cc2ccncc2)C(=O)C1C1=NCCCN1 (configuration not stated)	6
Cc1ccc(-n2cnnn2)cc1N	-3
CC1=NN(c2ccccc2)C(=O)/C1=C/c1cc(C)n(-c2cccc(C(F)(F)F)c2)c1C	3
CC(C)(C)C1CC=C2C(C#N)C(=N)C(C#N)(C#N)C(c3ccccc3)C2C1 (configuration not stated)	5
O=[N+]([O-])c1ccc(N2CCCCC2)nc1	4
Oc1ccc(-c2cnc3ccccc3n2)cc1	3
COC1OC(OC)C2C3CC(C(O)C3O)C12 (configuration not stated)	-1
CCOc1cc(CNc2ccc(O)cc2)cc(Br)c1OCc1ccc(Cl)cc1	76*
O=C1NC(=O)N(c2ccccc2F)C(=O)/C1=C/c1cccn1-c1ccc(Br)cc1	2
CCOC(=O)C1C(=N)Oc2c(oc(CO)cc2=O)C1c1ccccc1 (configuration not stated)	6
CN(Cc1cccc2cnccc12)c1nc2nonc2nc1N1CCOCC1	-6
O=C1c2ccccc2C(=O)C(Cl)(Cl)C1(Cl)Cl	-8
Cc1c(Cl)cccc1NC(=O)COc1ccc(S(=O)(=O)NCc2ccccc2)cc1	6
SMILES	ROC1-CUL1 inh
O=C1C2ON(c3ccccc3)C(c3ccccn3)C2C(=O)N1c1cccc(C(F)(F)F)c1 (configuration not stated)	6
COc1cc(/C=C2/C(=O)NN(c3ccc(I)cc3)C2=O)cc(Br)c1OC(C)=O	3
O=C1C(=O)N(c2nccs2)C(c2ccc(Cl)cc2)C1C(=O)c1ccccc1 (configuration not stated)	64*
O=C1NN(c2ccc(I)cc2)C(=O)/C1=C\c1cccc(I)c1	4
CCN(CC)S(=O)(=O)c1cc(Br)ccc1Br	3
CCOC(=O)c1ccc(N2NC(=O)/C(=C/c3cccc(OC(=O)c4cccs4)c3)C2=O)cc1	67*
CCOc1cc(/C=C2\C(=O)NN(c3ccccc3)C2=O)cc(Br)c1OCCCOc1ccc(Cl)cc1	-15
CSc1nsc(SCSc2nnc(-c3ccccc3)o2)n1	-4
CCOCCc1nnc(NC(=O)N(C)Cc2ccccc2-n2cccn2)s1	5
Cc1ccc(/C=C/C(=O)Nc2ccccc2C(N)=O)o1	0
c1ccc2nc3c(nc2c1)c1ccccc1n3CN1CCCCC1	2
COc1ccc(C2(c3ccc(OC)cc3)c3cccc(Cl)c3C(=O)c3cccc(Cl)c32)cc1	8
CC(C(=O)O)N1C(=O)/C(=C\c2ccco2)SC1=S (configuration not stated)	53*
O=C(c1ccccc1)N1CC(O)(c2ccccc2)N(c2ccccc2)C1=S (configuration not stated)	-3
O=C(CCc1c[nH]c2ccccc12)NCCN1Cc2ccccc2OC(c2ccccc2)C1 (configuration not stated)	10
Cc1ccc(-c2ccccc2)n1-c1ccc(C(=O)O)cc1	3
CCS(=O)(=O)N1CCC(C(=O)Nc2c(Cl)cccc2Cl)CC1	-8
CCc1ccccc1NC(=O)C1CCN(S(=O)(=O)CC)CC1	3
CC1=NC(=O)C(C(=O)/C=C/c2ccccc2)=C(C)C1	1
